Results filed as inconclusive are left out. The source made the active and inactive calls. How the source made its calls, unless noted: active means hit-call score of the fitted dose curve at least 0.9, where 1 is the maximum; inactive means score below 0.9.
Assays:
[1] = molecular target: Cellular tumor antigen p53 (Homo sapiens) (UniProt P04637); assay: ATG_p53_CIS: Attagene CIS-FACTORIAL HepG2 Assay for human p53 Transcription Factor (AID 2282994); conditions: HepG2 p53 cis-element reporter, Attagene mRNA; actives raise or lower the signal
Cellular tumor antigen p53 (Homo sapiens), sequence (P04637 whole entry, looked up): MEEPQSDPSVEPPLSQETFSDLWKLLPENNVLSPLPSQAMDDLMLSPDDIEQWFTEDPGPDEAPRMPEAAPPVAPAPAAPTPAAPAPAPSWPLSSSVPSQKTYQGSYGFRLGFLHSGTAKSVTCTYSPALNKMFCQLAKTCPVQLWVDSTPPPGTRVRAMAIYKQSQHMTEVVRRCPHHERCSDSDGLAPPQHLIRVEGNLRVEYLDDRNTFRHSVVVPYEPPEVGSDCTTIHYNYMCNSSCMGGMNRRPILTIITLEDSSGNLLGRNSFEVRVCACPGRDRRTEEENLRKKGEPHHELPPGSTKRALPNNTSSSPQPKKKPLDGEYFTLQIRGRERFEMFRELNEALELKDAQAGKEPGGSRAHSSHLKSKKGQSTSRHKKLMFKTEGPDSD
Method in brief: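 Endogenous p53 activity read in transiently transfected HepG2 from a cis-element-driven reporter transcript after 24 h exposure. RNA reverse-transcribed, PCR-amplified, fluorescently labelled and sized by capillary electrophoresis; gain or loss fitted against DMSO baseline.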

[2] = BSK_3C_TissueFactor: BioMAP Diversity Plus: 3C Assay for Tissue Factor Biomarker Activity (AID 2282997); conditions: BioMAP 3C HUVEC, tissue factor biomarker readout; actives raise or lower the signal
Method in brief: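 HUVEC, 3C system, 24 h post-dose; Tissue Factor by ELISA; bidirectional fit vs DMSO baseline.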

[3] = BSK_3C_uPAR: BioMAP Diversity Plus: 3C Assay for Urokinase-type plasminogen activator receptor (uPAR) Biomarker Activity (AID 2282998); conditions: BioMAP 3C HUVEC, uPAR biomarker ELISA; actives raise or lower the signal
Method in brief: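 Primary human umbilical vein endothelial cells, 3C system; surface uPAR measured by ELISA 24 h after dosing. Cytotoxicity via SRB total protein in parallel cultures; bidirectional fit against DMSO.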

[4] = BSK_3C_VCAM1: BioMAP Diversity Plus: 3C Assay for Vascular cell adhesion molecule 1 (VCAM1) Biomarker Activity (AID 2282999); conditions: BioMAP 3C HUVEC, VCAM1 ELISA, cytokine-stimulated; actives raise or lower the signal
Method in brief: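 Vascular primary endothelium (human umbilical vein) was exposed to chemicals and assayed 24 h later. VCAM-1 levels came from ELISA, with DMSO serving as baseline for bidirectional fitting.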

[5] = BSK_4H_Eotaxin3: BioMAP Diversity Plus: 4H Assay for Eotaxin 3 Biomarker Activity (AID 2283000); conditions: primary human endothelial cells (HUVEC); actives raise or lower the signal
Method in brief: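 Readout is Eotaxin-3 (CCL26) level by ELISA in primary human umbilical vein endothelial cells harvested 24 h after chemical exposure; activity fitted in both directions against DMSO control.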

[6] = read-out: Intercellular Adhesion Molecule 1 (ICAM1), ICAM1 (gene 3383); assay: BSK_3C_ICAM1: BioMAP Diversity Plus: 3C Assay for Intercellular Adhesion Molecule 1 (ICAM1) Biomarker Activity (AID 2283003); conditions: primary human endothelial cells (HUVEC); actives raise or lower the signal
Method in brief: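 ELISA readout of ICAM1 in human umbilical vein endothelial cells in the 3C system, taken 24 h post-dose. Gain or loss of signal versus DMSO was fitted in both directions, with SRB total-protein staining run in parallel.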

[7] = molecular target: human Peroxisome Proliferator-activated Receptor alpha (PPARa), PPARA (gene 5465) (UniProt Q07869); assay: ATG_PPARa_TRANS: Attagene TRANS-FACTORIAL HepG2 Assay for human Peroxisome Proliferator-activated Receptor alpha (PPARa) (AID 2283001; active means hit-call score of the fitted dose curve at least 0.9, where 1 is the maximum;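 on AC50: potency for gain of reporter signal over DMSO so agonist or activator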)
human Peroxisome Proliferator-activated Receptor alpha (PPARa), PPARA (gene 5465), sequence (Q07869 whole entry, looked up): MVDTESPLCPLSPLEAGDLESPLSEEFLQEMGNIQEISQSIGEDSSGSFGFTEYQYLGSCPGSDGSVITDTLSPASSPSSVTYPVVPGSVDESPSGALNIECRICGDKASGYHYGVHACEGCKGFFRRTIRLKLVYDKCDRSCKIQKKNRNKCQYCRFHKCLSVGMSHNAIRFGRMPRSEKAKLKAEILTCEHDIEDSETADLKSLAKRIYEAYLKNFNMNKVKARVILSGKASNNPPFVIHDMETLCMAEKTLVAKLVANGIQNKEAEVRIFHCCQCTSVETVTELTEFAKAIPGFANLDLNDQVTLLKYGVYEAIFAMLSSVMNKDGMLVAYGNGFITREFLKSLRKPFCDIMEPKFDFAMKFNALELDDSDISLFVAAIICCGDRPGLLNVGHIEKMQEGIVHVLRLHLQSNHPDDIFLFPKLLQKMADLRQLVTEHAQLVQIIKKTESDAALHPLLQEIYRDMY
Method in brief: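 Cells (HepG2) are transfected with multiple reporter transcription units, exposed to chemical for 24 h, then total RNA is reverse-transcribed and amplified. Labelled products are quantified by capillary electrophoresis; induction is referenced to DMSO.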

[8] = molecular target: human Peroxisome Proliferator-activated Receptor delta (PPARd), PPARD (gene 5467) (UniProt Q03181); assay: ATG_PPARd_TRANS: Attagene TRANS-FACTORIAL HepG2 Assay for human Peroxisome Proliferator-activated Receptor delta (PPARd) (AID 2283002; active means hit-call score of the fitted dose curve at least 0.9, where 1 is the maximum)
human Peroxisome Proliferator-activated Receptor delta (PPARd), PPARD (gene 5467), sequence (Q03181 whole entry, looked up, the tested form may be a part): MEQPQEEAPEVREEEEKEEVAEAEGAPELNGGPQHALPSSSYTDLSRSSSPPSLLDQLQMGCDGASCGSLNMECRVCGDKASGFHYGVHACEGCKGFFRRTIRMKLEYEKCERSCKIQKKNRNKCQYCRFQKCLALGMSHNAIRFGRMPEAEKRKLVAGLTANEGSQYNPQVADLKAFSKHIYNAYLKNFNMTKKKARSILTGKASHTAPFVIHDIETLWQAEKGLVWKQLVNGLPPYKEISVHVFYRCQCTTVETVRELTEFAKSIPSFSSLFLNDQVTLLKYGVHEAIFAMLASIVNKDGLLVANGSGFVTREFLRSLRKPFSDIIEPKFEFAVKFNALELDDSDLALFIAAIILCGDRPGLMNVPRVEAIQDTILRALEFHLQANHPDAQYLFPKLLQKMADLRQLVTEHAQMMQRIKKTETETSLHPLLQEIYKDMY
Method in brief: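 Multiplexed trans-activation format: HepG2 liver cells expressing exogenous NR-Gal4 chimeras and GAL4-UAS reporters were exposed for 24 h. Reporter mRNA was detected by RT-PCR with capillary electrophoresis fluorescence; activity fitted as gain of signal relative to DMSO.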

[9] = molecular target: human Retinoic Acid Receptor beta (RARb), RARB (gene 5915) (UniProt P10826); assay: ATG_RARb_TRANS: Attagene TRANS-FACTORIAL HepG2 Assay for human Retinoic Acid Receptor beta (AID 2283004; active means hit-call score of the fitted dose curve at least 0.9, where 1 is the maximum)
human Retinoic Acid Receptor beta (RARb), RARB (gene 5915), sequence (P10826 whole entry, looked up, the tested form may be a part): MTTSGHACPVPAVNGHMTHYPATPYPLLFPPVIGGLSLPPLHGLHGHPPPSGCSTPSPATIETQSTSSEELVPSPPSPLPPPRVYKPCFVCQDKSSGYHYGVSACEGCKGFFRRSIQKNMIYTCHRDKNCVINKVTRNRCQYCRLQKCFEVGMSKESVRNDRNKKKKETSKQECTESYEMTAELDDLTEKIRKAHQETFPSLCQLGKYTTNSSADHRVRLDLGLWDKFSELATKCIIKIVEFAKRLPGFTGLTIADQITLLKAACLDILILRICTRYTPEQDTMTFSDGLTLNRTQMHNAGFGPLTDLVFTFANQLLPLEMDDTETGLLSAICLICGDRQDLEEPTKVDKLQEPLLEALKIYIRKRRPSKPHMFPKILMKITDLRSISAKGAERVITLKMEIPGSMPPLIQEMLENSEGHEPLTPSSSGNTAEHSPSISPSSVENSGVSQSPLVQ
Method in brief: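 Readout is reporter mRNA induction: RNA reverse-transcribed, PCR-amplified, FAM-labelled, HpaI-cut and resolved by capillary electrophoresis. Transiently transfected HepG2 cells carrying exogenous NR–Gal4 chimeras were dosed for 24 h; activity fitted upward relative to DMSO.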

[10] = molecular target: Retinoic acid receptor alpha (Homo sapiens) (UniProt P10276); assay: ATG_RARa_TRANS: Attagene TRANS-FACTORIAL HepG2 Assay for human Retinoic Acid Receptor alpha (RARa) (AID 2283005; active means hit-call score of the fitted dose curve at least 0.9, where 1 is the maximum;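 on AC50: potency for increased reporter signal meaning RARa activation over DMSO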)
Retinoic acid receptor alpha (Homo sapiens), sequence (P10276 whole entry, looked up, the tested form may be a part): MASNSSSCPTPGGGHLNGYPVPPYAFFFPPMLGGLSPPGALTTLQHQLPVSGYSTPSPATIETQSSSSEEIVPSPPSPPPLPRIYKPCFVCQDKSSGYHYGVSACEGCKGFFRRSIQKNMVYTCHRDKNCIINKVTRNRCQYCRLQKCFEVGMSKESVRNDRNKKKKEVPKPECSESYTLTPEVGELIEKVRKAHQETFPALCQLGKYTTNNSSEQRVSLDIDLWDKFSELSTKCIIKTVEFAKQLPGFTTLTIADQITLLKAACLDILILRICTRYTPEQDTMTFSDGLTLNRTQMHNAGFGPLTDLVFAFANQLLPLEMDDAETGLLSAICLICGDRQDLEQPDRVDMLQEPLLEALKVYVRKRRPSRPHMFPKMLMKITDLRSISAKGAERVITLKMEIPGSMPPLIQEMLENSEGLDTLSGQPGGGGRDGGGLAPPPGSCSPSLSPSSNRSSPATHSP
Method in brief: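 HepG2 cells transiently transfected with multiple reporter units expressing chimeric RARα-GAL4 fusion, with GAL4-UAS-driven reporters. After 24 h compound exposure, reporter mRNA induction quantified by RT-PCR and capillary electrophoresis with fluorescent labeling; gain-of-signal fitted relative to DMSO control.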

Measured: AC50

C=CC(=C)CCC=C(C)C
inactive: [1] | [2] | [3] | [4] | [5] | [6]

O=C(O)c1cccc(N(Cc2cccnc2)c2ccc(OC(F)F)c(OC(F)F)c2)c1
active: [1] 35.7 µM | [2] 14.7 µM
not listed: [5] | [10]
inactive: all other assays above

C1=CCCC=CCCC=CCC1
not listed: [7] | [8]
inactive: all other assays above

CC(C)c1cccc(C(C)C)c1N1C(=O)c2ccc(O)cc2C1=O
inactive: [2] | [8] | [6] | [10]
active: [1] 166 µM | [3] 19 µM | [4] 16.7 µM | [5] 30.8 µM

Cn1c(=O)c2c(ncn2C)n(C)c1=O
inactive: [1] | [2] | [3] | [4] | [5] | [6]

Cc1ccc(S(=O)(=O)O)cc1C
not listed: [5]
inactive: all other assays above

CCNc1ccccc1
not listed: [5]
inactive: all other assays above

CCn1nc(Cc2ccccc2)cc1C1CCN(C[C@H]2C[C@H](N(C)[C@@H](C(=O)O)C(C)C)C[C@@H]2c2cccc(F)c2)CC1
active: [1] 100 µM
not listed: [7] | [9] | [10]
inactive: all other assays above

COC(=O)c1c(Cl)c(Cl)c(C(=O)OC)c(Cl)c1Cl
not listed: [5] | [9] | [10]
inactive: all other assays above

C[C@](N)(Cc1ccc(O)c(O)c1)C(=O)O
not listed: [7] | [10]
inactive: all other assays above

Cc1ccc(C)c(O)c1
not listed: [7]
inactive: all other assays above

COc1cccc(-c2ccc(/C=C\CN3CCCCCC3)cc2Cl)c1
inactive: [1] | [7] | [8]
active: [2] 31.5 µM | [3] 24.3 µM | [4] 33.1 µM | [6] 33.5 µM

CCCCCCCCCCCCCCCO
inactive: [1] | [2] | [7] | [8] | [6]
active: [3] 35.6 µM | [4] 15.4 µM

O=c1[nH]c2ccc(S(=O)CCN3CCC(Cc4ccc(F)cc4)CC3)cc2o1 (stereo unspecified)
not listed: [5] | [9] | [10]
inactive: all other assays above

CNCc1ccc(NC(=O)c2c[nH]c3c2C(=O)CCC3)cc1
not listed: [7] | [9]
inactive: all other assays above

Cc1c(-c2cccnc2)c2ccccc2n1CCCCC(=O)O
not listed: [5]
inactive: all other assays above

CC(C)CCCCCCCOC(=O)CCCCC(=O)OCCCCCCCC(C)C
active: [10] 28.8 µM
not listed: [7] | [8]
inactive: all other assays above

CC(C)CCO
not listed: [5] | [8]
inactive: all other assays above

Cc1ccc(O)cc1
inactive: [1] | [2] | [3] | [4] | [6]

O=C(CCCCCCCCc1cccnc1)N1CCC(C=C(c2ccccc2)c2ccccc2)CC1
active: [1] 19.3 µM | [2] 8.68 µM | [3] 7.01 µM | [4] 14.3 µM | [6] 15.4 µM
inactive: [8]

O=C(O)c1cc(N=Nc2ccc(S(=O)(=O)Nc3ccccn3)cc2)ccc1O
inactive: [1] | [2] | [3] | [4] | [8] | [6]

C1N2CN3CN1CN(C2)C3
not listed: [5] | [8] | [9]
inactive: all other assays above

CC[C@H]1OC(=O)[C@H](C)[C@@H](O[C@H]2C[C@@](C)(OC)[C@@H](O)[C@H](C)O2)[C@H](C)[C@@H](O[C@@H]2O[C@H](C)C[C@H](N(C)C)[C@H]2O)[C@](C)(O)C[C@@H](C)C(=O)[C@H](C)[C@@H](O)[C@]1(C)O
not listed: [5] | [8] | [9]
inactive: all other assays above

COC(=O)CC(=O)OC
inactive: [1] | [2] | [3] | [4] | [6]

COc1ccc(-n2nc(C(F)F)cc2-c2ccc(S(C)=O)cc2)cc1 (stereo unspecified)
inactive: [1] | [2] | [3] | [4] | [8] | [6]

O=C(O)CC(O)C(=O)O (stereo unspecified)
not listed: [5] | [8] | [10]
inactive: all other assays above

CC(C)=CCC/C(C)=C\CO
inactive: [1] | [2] | [3] | [4] | [7] | [6]

O=C(O)CCN(C1(C(=O)NO)CCCC1)S(=O)(=O)c1ccc(Oc2ccc(F)cc2)cc1
not listed: [5] | [8] | [10]
inactive: all other assays above

COCCOc1cc2cc(C(=O)NC3CCN(C(C)C)CC3)n(CC(=O)Nc3ccc(Cl)cn3)c2cn1
inactive: [1] | [2] | [3] | [4] | [7] | [6]

COCCOCCOCCOC
not listed: [5] | [8]
inactive: all other assays above

CN(C)c1ccc(Cc2ccc(N(C)C)cc2)cc1
active: [8] 58.5 µM
not listed: [5] | [7] | [10]
inactive: all other assays above

Nc1nc2ncc(CNc3ccc(C(=O)N[C@@H](CCC(=O)O)C(=O)O)cc3)nc2c(=O)[nH]1
inactive: [1] | [2] | [3] | [4] | [6]

Clc1nc(Cl)c(Cl)c(Cl)c1Cl
active: [4] 16.5 µM
not listed: [5] | [7] | [10]
inactive: all other assays above

CC(C)=CCCC(C)CCO (stereo unspecified)
active: [7] 65.5 µM
not listed: [5] | [8] | [10]
inactive: all other assays above

CCCCC(CC)COC(=O)c1ccc(C(=O)OCC(CC)CCCC)cc1 (stereo unspecified)
inactive: [1] | [2] | [3] | [4] | [6] | [10]

CCOc1cccc(-n2cc(C(=O)N3CCN(c4cc(C(=O)O)c5ccccc5c4)CC3)nc2-c2ccc(C)cc2)c1
inactive: [1] | [8]
active: [2] 28.7 µM | [3] 13.9 µM | [4] 27.9 µM | [6] 29.7 µM

CC(=O)OC[C@H]1O[C@@](COC(C)=O)(O[C@H]2O[C@H](COC(C)=O)[C@@H](OC(C)=O)[C@H](OC(C)=O)[C@H]2OC(C)=O)[C@@H](OC(C)=O)[C@@H]1OC(C)=O
inactive: [1] | [2] | [3] | [4] | [7] | [6]

CC/C(=C\C(=N/O)C(N)=O)C(C)[N+](=O)[O-] (stereo unspecified)
active: [4] 20 µM
inactive: [1] | [2] | [3] | [7] | [6]

CC(C)CCCCCCOC(=O)c1ccc(C(=O)OCCCCCCC(C)C)c(C(=O)OCCCCCCC(C)C)c1
not listed: [5] | [7] | [8]
inactive: all other assays above

CC(=O)c1ccc2c(c1)[C@H](NC(=O)c1ccc(F)cc1)[C@@H](O)C(C)(C)O2
not listed: [5] | [8] | [10]
inactive: all other assays above

Cn1c(=O)cc(Oc2ccc(F)cc2F)c2cnc(NCC(C)(C)O)nc21
inactive: [3] | [4] | [6]
active: [1] 41.7 µM | [2] 1.4 µM

Nc1cccc(N)c1
not listed: [5] | [7] | [8]
inactive: all other assays above

CCOCCO
inactive: [1] | [2] | [3] | [4] | [6] | [9]

O=C1CCC(N2C(=O)c3ccccc3C2=O)C(=O)N1 (stereo unspecified)
inactive: [1] | [2] | [3] | [4] | [8] | [6]

CC(C)(O)c1coc(S(=O)(=O)NC(=O)Nc2c3c(cc4c2CCC4)CCC3)c1
inactive: [1] | [2] | [3] | [4] | [6]

CC[C@H](C)C(=O)O[C@H]1C[C@@H](C)C=C2C=C[C@H](C)[C@H](CC[C@@H]3C[C@@H](O)CC(=O)O3)[C@H]21
active: [2] 31 µM | [3] 18.3 µM | [4] 33.7 µM | [6] 36.8 µM
inactive: [1] | [7]

CC(O)CN(CCN(CC(C)O)CC(C)O)CC(C)O (stereo unspecified)
not listed: [5] | [7] | [10]
inactive: all other assays above
